Columns and labels:
Test in all cases: PBM binding z-score (relative to random genomic background probes); higher = stronger binding; sequences stand for … in GC…GCGATTGACAGCGTAGAATGAAGG
[1] = test system: FXR:RXRa (NR concentration 270 nM, RXRa partner concentration 90 nM)
Summary of the method: (§1)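 Probes were double-stranded and carried 34-nt variable regions with direct-repeat seeds, single-nucleotide variants, half-site ablations and random human genomic background sequences, printed on custom Agilent 4×180K protein-binding microarrays. Arrays were incubated 1 h with ligand-free nuclear receptor dimers in PBS pH 7.4, 2% milk, 0.02% Triton X-100, 1 mM DTT, 0.2 mg/mL BSA and 0.4 mg/ml salmon testes DNA. Antibodies against each partner (one per run) detected binding, and scanned fluorescence was regression-normalized. Binding z-scores use the random background probes as reference.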

[2] = test system: LXRa:RXRa (NR concentration 270 nM, RXRa partner concentration 90 nM)
Summary of the method: as §1

[3] = test system: LXRa homodimer (NR concentration 270 nM)
Summary of the method: as §1

[4] = test system: LXRb:RXRa (NR concentration 270 nM, RXRa partner concentration 90 nM)
Summary of the method: as §1

[5] = test system: LXRb homodimer (NR concentration 270 nM)
Summary of the method: as §1

[6] = test system: PPARa:RXRa (NR concentration 270 nM, RXRa partner concentration 90 nM)
Summary of the method: as §1

[7] = test system: PPARg:RXRa (NR concentration 180 nM, RXRa partner concentration 90 nM)
Summary of the method: as §1

[8] = test system: PPARg:RXRa 270nM:90nM, anti-RXR (NR concentration 270 nM, RXRa partner concentration 90 nM)
Summary of the method: as §1

[9] = test system: PPARg:RXRa 30nM:10nM, anti-RXR (NR concentration 30 nM, RXRa partner concentration 10 nM)
Summary of the method: as §1

[10] = test system: PPARg:RXRa 90nM:30nM, anti-RXR (NR concentration 90 nM, RXRa partner concentration 30 nM)
Summary of the method: as §1

Sequence	PBM binding z-score [1]	PBM binding z-score [2]	PBM binding z-score [3]	PBM binding z-score [4]	PBM binding z-score [5]	PBM binding z-score [6]	PBM binding z-score [7]	PBM binding z-score [8]	PBM binding z-score [9]	PBM binding z-score [10]
GCAGATAGGTAATACAAGGTGAAAGTCCGATTGT	1.42	2.24	0.134	0.475	-0.791	1.04	0.544	0.592	0.199	0.421
ATCGAGAGGTCGTGAGGTGAGTATACAGAAAGGC	3.73	2.94	0.117	2.25	0.0713	4.03	2.75	2.74	0.76	1.91
CAAACTAGGTCACCCGAAGGTCAAAGTCCGCATG	6.1	6.03	4.86	5.07	1.57	6.24	9.64	8	5.77	7.5
GGAACGAGGGCAAAGTTGATAGTATCTGTCGACG	1.26	0.763	-0.348	0.972	-0.379	4.02	6.9	7.32	6.78	7.32
TATACAGGGTCAAAGGACAGAGTACGAATGTCGA	7.39	6.09	2.79	4.85	2.96	6.24	7.83	6.55	4.83	5.84
CCAGACAGGTGAGATGGTAACTCAGCCTCGATTA	-0.218	-0.133	0.219	-0.0689	-0.491	0.132	0.33	0.151	-0.316	-0.00959
TCATATAGGTAAAGGTGAAAATCGAACGATATGA	1.01	1.19	-0.224	1.35	0.0615	3.15	4.11	4.4	4.25	4.59
CCTACTGGGCCATTCAGAGGTCATTTATCATATG	2.65	4.36	8.31	4.14	1.15	3.75	2.29	2.85	0.841	1.78
TTACCAAGGTGAGCTGTGGTCGTTGATCCAACTC	0.0539	-0.153	-0.583	-0.347	-1.27	0.301	-0.403	0.0963	-0.507	0.106
CCTACTGGGGCATAAGGTTACCATAAGCCAGCCC	0.331	1.69	-0.117	0.717	-0.859	2.47	3.73	4.44	2.09	4.09
TTGCCTAGGTCATGGGCCAGTATACCACGCGAAC	4.71	3.43	0.623	2.49	-0.439	4.25	3.7	3.59	0.614	2.48
TAGAGTAGGTTAGGGGCATTCAGAATGGCGTCGA	0.854	0.929	0.289	1.66	2.45	2.24	2.29	3.01	1.48	2.6
TAGCCGAGGTCAGATCGGGCCAGTATACGCTATA	5.46	4.26	0.00263	3.74	0.611	4.8	3.14	3.56	1.05	2.17
CCTTACGGGTCAAGGTTATAGGACGGGTGGTACG	5.27	3.82	0.302	3.28	0.221	5.05	4.55	4.69	2.05	3.36
GCAGACAGGTGAAACGCAGGTTACTCAGGGTGGC	-0.0153	0.86	-0.533	0.216	-0.875	1.06	0.535	0.0459	-0.6	-0.266
TCGTGTAGGTTAGTCGGGGCATTCAGCCAACATA	0.782	0.838	0.294	1.36	0.252	1.16	-0.0243	1.38	2.34	1.62
ATCTCTAGGTAACAAGTACAGTGAAAGAGAGGAC	0.404	0.297	0.245	-0.0374	0.894	0.308	1.33	1.36	0.696	1.02
GATACAGGGGCAGCTAGAGGCCAGAGTATGGAAA	0.0694	0.017	-0.177	0.453	-0.405	0.26	0.483	0.296	-0.0735	-0.078
TCTTGTATATCAATAGAGGTTAAGAAAGTGCGCT	0.889	3.66	0.646	1.74	0.472	1.77	0.559	1.69	3.02	2.45
GCTCAGAGGACAAGGTCAGAGCTTTGTCCGTAGA	1.98	1.73	-0.421	1.27	-0.977	2.37	0.282	0.936	-0.588	0.0916
CCTACTGGGCCAAAAAGGGCATTGATGCCGATAA	-0.479	-0.109	-0.296	-0.0231	-1	1.12	0.538	1.32	-0.152	0.651
CCTACTGGGCCACGAAAGGTCTTTGATTCAGTGA	0.186	-0.153	-0.487	-0.225	-1.08	1.31	1.84	1.99	-0.0558	0.769
ATATGTAGGCTAGCTGGGGTCATTCAGACTAGGC	3.46	3.2	1.14	3.49	-0.151	4.32	3.2	3.64	1.1	2.83
GCTAGGAGGACAAGGTCAGAGCTTTGTCCGTAGA	1.46	1.37	-0.572	0.865	-0.916	2.36	0.985	1.44	-0.224	0.93
CCGTCTGGGGCAAGGTTACCATAACGCACAGCCA	0.304	0.595	-0.295	0.486	-1.06	1.47	1.66	2.36	0.376	1.93

Sequence	PBM binding z-score [1]	PBM binding z-score [2]	PBM binding z-score [3]	PBM binding z-score [4]	PBM binding z-score [5]	PBM binding z-score [6]	PBM binding z-score [7]	PBM binding z-score [8]	PBM binding z-score [9]	PBM binding z-score [10]
TCTTGTAGATCAATAGCGGTTAAGAAAGTGCGCT	0.25	0.57	0.174	0.435	-0.253	0.5	-0.524	1.28	2.75	2.17
TGTCAAAGTTCAAGGGTAACGTAAGTATCCACAC	6.24	6.1	3.43	3.73	0.957	5.25	8.36	7.5	5.26	7.05
GCATATAGGTCATACAAGGTGAAAGTCCGATTGT	6.4	5.8	2.37	4.27	0.913	5.75	7.36	6.55	4.09	6.05
AGTCCAAGTTCATCTAGGTAACGTAAGATATGCT	3.42	3.23	1.19	1.62	0.287	2.59	1.45	1.61	0.523	0.991
GTGCCAAGGTGAATAGGTCGTTGATGAGTAGGCG	0.631	0.487	-0.344	0.408	-0.536	2.12	1.15	1.53	0.00309	0.77
GGAACGAGGGCATTCGTGTTGATAGCATGGCGAT	0.778	0.372	-0.449	0.152	-0.674	1.39	0.763	0.768	-0.395	0.413
GTACCAAGGTGAAAAGGTCGTTGATGAGTAGGCG	2.32	1.94	0.42	1.99	-0.22	3.63	2.62	3.36	1.38	2.94
GCGACTGGGGCAAAGCAGGTTACCAAAAGGTTGG	0.475	0.517	-0.168	0.19	-1.32	1.78	1.11	1.55	-0.194	0.774
CCGAGTAGGTTATGGGGCTTTCAGGCAACGGTGA	0.104	0.374	-0.409	0.503	-0.205	1.34	1.69	2.5	0.331	1.54
CCGAGCAGGTTATGGGGCATTCAGGCAACGGTGA	0.101	0.177	-0.511	0.325	-0.148	1.45	0.617	1.24	-0.414	0.762
TAGCCTAGTTCATGGGCCAGTATACCACGCGAAC	0.00503	0.504	-0.133	0.304	-0.689	0.867	0.6	0.24	-0.416	0.104
AGATTGAGGTTATACGTAGATCAGGGAAGAAAGT	1.82	1.79	0.26	1.37	0.202	2.91	1.21	1.56	0.644	1.05
TCATATAGGTAATACAAGTGAAAGTCGGCATCTA	1.52	1.28	0.46	1.17	0.185	1.59	1.39	2.52	4.29	3.28
TTACCAAGGTGAAGGTCTTTGATCCCTCTGTAGA	0.557	0.55	-0.405	0.371	-0.742	1.64	1.37	2.45	0.89	2.12
CAAACTAGGTCACGAAAGGTCAAAGTAGAATGAC	7.59	8.11	8.28	7.19	2.72	6.77	10.6	8.55	6.87	8.89
ACAGACAGGTGAGTGAAGCTAACTCAGCTGGACG	-0.673	-0.375	-0.787	-0.865	-0.79	-0.342	0.546	-0.404	-0.443	-0.258
TACACAGGGTCAAAGGCCAGAGTACGAATGTCGA	6.94	5.94	1.96	4.44	1.69	5.95	7.46	7.03	4.73	6.42
ATCTCTAGGTAAAGATAGTTCAGTGCATGCAAAT	0.301	4	0.693	0.899	0.443	0.697	0.357	0.286	0.0573	0.225
AGTCACAGTTCAGGACGAGGTAACGTAAAGCACG	1.01	0.828	0.0856	0.666	-0.159	1.35	1.15	0.998	0.403	0.623
ACTAGCAGGCCAAGGGGCACTCAAGATTAGTCCG	-0.336	-0.192	-0.413	0.0457	-0.63	1.63	4.11	4.46	2.5	4.64
GCTGCTAGGTCAATTGATGGTCAGCTAAAGCTCG	2.8	2.21	-0.0789	1.47	0.292	2.93	1.36	1.87	-0.0907	1.18
CCTATTAGTTGACTATAAGGGCAACCGAAGCTCG	0.392	0.149	0.0612	0.294	0.219	0.121	0.445	0.0483	0.0994	-0.284
CAAACTAGGTCAACGGTCAAAGTCGAGCCAACCA	5.58	4.31	2.25	3.09	0.978	6.16	11	9.5	8.86	11
GCTGCTAGGTCAACTGTTGGTCAGCTAAAGCTCG	3.97	2.97	0.182	2.03	0.134	3.61	2.63	3.07	0.511	2.23

From the supplement of paper PMC6555819
